Measured values taken from PubChem BioAssay (NCATS).
Inconclusive results are not listed. Unmarked numbers belong to inactive results. Activity calls are given as the source filed them. The call rests on the fitted dose curve; in most records, active means well fitted activation curve with a large enough effect; inconclusive means small, poorly fitted or top-dose-only effect; inactive means flat fitted curve, though single readings scatter. Bridge positions count the residues as written; N and C are the ends. Square brackets hold non-standard residues; d marks the D form. Side chains are listed from the residue outwards. Peptide text beside a SMILES is read from it. * marks the point of attachment. ξ: configuration not given here. Phg(4-OMe) = COc1ccc([C@H](N)C(=O)O)cc1; d(aIle) = CC[C@H](C)[C@@H](N)C(=O)O; d(aThr) = C[C@@H](O)[C@@H](N)C(=O)O; NMeF = CN[C@@H](Cc1ccccc1)C(=O)O; Isobutyryl = CC(C)C(=O)*; ξL = CC(C)CC(N)C(=O)O

experiment: qHTS for Hypoxia signaling pathway (HIF-1) agonists against the NCATS CANVASS Library (AID 1347375); details: HRE-bla ME-180 cells, HIF-1 beta-lactamase reporter, 17 h; series mostly up to 38.3 µM; activation: at the top concentration; further: 0% is about no effect
Excerpt: Natural products and their derivatives continue to be wellsprings of nascent therapeutic potential. However, many laboratories have limited resources for biological evaluation, leaving their previously isolated or synthesized compounds largely or completely untested. To address this issue, the Canvass library of natural products was assembled (https://tripod.nih.gov/canvass), in collaboration with academic and industry researchers, for quantitative high-throughput screening (qHTS) across a diverse set of cell-based and biochemical assays. The pure (>85% purity by liquid chromatography/mass spectrometry [LC/MS]) Canvass library of 346 natural products were submitted by 45 academic laboratories and companies around the world. We collected pure natural products to circumvent deconvolution and structure elucidation due to time and resource limitations. The library was formatted into 1536-well plates and evaluated in 50 qHTS (in an 11-pnt concentration series) bioassays with broad scope of disease-relevant mechanisms. The resulting data set from 50 different assays was then systematically analyzed to identify overall trends and specific natural products with interesting biological activities. Reported herein are the results of each individual qHTS and their corresponding assay protocol. During hypoxic conditions, the cellular responses are regulated in large part through the activation of the heterodimeric transcription factor called hypoxia-inducible factor-1 (HIF-1). The assay used is a beta-lactamase reporter gene under control of the hypoxia responsive element (HRE) that has been stably integrated into ME-180 cells. This assay identifies inducers of the HIF-1-signaling pathway. The cytotoxicity of the compound library against HRE-bla ME-180 cell line was tested in parallel by measuring cell viability using CellTiter-Glo assay (Promega, Madison, WI) in the same assay wells. The compounds were also tested for auto fluorescence that may interfere with the biological target readout resulting in potential false positives and/or negatives. National Center for Advancing Translational Sciences (NCATS), Rockville, MD National Institute of Health (NIH), Bethesda, Maryland
HIF-1 agonist assay protocol: HRE-bla ME-180 cells were dispensed at 2,000 cells per well in 6 uL of assay medium containing 0.5% dialyzed FBS into black wall/clear-bottom 1536-well plates using a Multidrop Combi (Thermo Scientific, Waltham, MA) dispenser. After the assay plates were incubated at 37C and 5% CO2 for 5 hrs, 23 nL of compounds dissolved in DMSO, positive controls or DMSO only was transferred to each well of the assay plate using a Pintool station (Kalypsys, San Diego, CA). The assay plates were incubated at 37C and 5% CO2 for 17 hrs. One uL of LiveBLAzerTM B/G FRET substrate (CCF4-AM) (Life Technologies) was added to each well using a Flying Reagent Dispenser (Aurora Discovery, San Diego, CA). After 2 hr incubation at room temperature, fluorescence intensity (405 nm excitation, 460 nm and 530 nm emissions) was measured using an Envision plate reader (PerkinElmer, Shelton, CT). To assess cell viability (and for data normalization), 4uL of CellTiter-Glo (Promega) was added to the assay plate using the BioRAPTR dispenser and incubated at room temperature for 30 min. Luminescence signal was obtained using the ViewLux microplate reader (PerkinElmer) using a clear emission mirror, and a 15 sec exposure time, 1x binning settings.

SMILES | activation | outcome
C/C=C(/CO)C(=O)O[C@@H]1[C@H](O)[C@@H](C(=O)OC)O[C@@H]2C[C@H]3OC(n4cnc5c(N)ncnc54)[C@H](OC)[C@H]3O[C@@]12O (stereo not given in full) | 2.72% | –
COc1cc2oc3ccccc3c(=O)c2cc1OC | 8.39% [at 76 µM] | –
CC(C)C[C@@H]1c2c(O)c(C=O)c(O)c(C=O)c2O[C@]2(C)C=C[C@@H](C(C)C)C[C@H]12 | -2.78% | –
COc1ccc([C@@H]2c3cc4c(cc3C[C@H](C)C2C)OCO4)cc1OC (stereo not given in full) | 4.83% | –
C=C[C@@]1(C)CC[C@@H]([C@H](C)C(=O)/C=C/C(C)(C)O)O1 | -1.93% | –
COc1cc2c(cc1OC)[C@@H](c1ccc3c(c1)OCO3)C(C)[C@@H](C)C2=O (stereo not given in full) | 12.2% | –
O=C1CC(c2ccc(O)cc2)Oc2cc(O)ccc21 (stereo not given) | 5.55% | –
COc1ccc(-c2oc3cc(OC)cc(OC)c3c(=O)c2O)cc1 | -2.55% | –
C/C1=C/[C@@H](C)[C@H](O)[C@@H](O)/C=C/CC/C=C/C(=O)O[C@@H]1[C@H](C)C(=O)CCCC1CC(=O)NC(=O)C1 | 2.85% | –
CC[C@@H](c1cc(OC)c(OC)cc1OC)[C@H](C)[C@@H](/C(C)=C/c1cc(OC)c(OC)cc1OC)c1cc(OC)c(OC)cc1OC | – | inactive
CC[C@H](C)[C@H]1NC(=O)[C@@H](NC(=O)C(C)C)[C@@H](C)OC(=O)[C@H](COC(=O)CNC(C)=O)NC(=O)[C@@H]([C@@H](C)O)NC(=O)[C@H](Cc2ccccc2)N(C)C(=O)[C@H](c2ccc(OC)cc2)NC1=O (Isobutyryl-T[d(aIle)][Phg(4-OMe)][NMeF][d(aThr)]S([Gly-Ac]); ester 1-C) | -2.08% | –
COc1c(O)cc(O)c2c(=O)cc(-c3ccccc3)oc12 | 3.71% | –
C=C[C@@]1(C)CC[C@@H]([C@H](C)C(C)=O)O1 | -0.758% | –
COc1c(O)cc2c(c1O)C(=O)c1c(coc1C)C2=O | 6.28% | –
COC(=O)[C@@]1(C)CCC[C@]2(C)c3cc(OC)ccc3CC[C@@H]12 | 1.41% | –
C[C@@]1(CCC(=O)Nc2c(O)ccc(C(=O)O)c2O)C(=O)C=C[C@]23C[C@H]4C[C@H](O[C@@]4(C)C2)C31 (stereo not given in full) | -1.35% | –
C/C(=C\[C@@H](C)CC/C=C/CC/C=C/C(=O)O)[C@@H](O)[C@H](C)C(=O)CCCC1CC(=O)NC(=O)C1 | 2.57% | –
CC1=C[C@H]2[C@H]3C(=O)C(c4ccc(O)cc4)=C[C@@]3(c3ccc(O)cc3)[C@@H]1C(=O)[C@]2(C)O | 2.11% | –
COC(=O)[C@]1([C@H]2CCC(=O)O2)CC(=O)c2c(O)cc(C)cc2O1 | 3.04% | –
C/C(=C\[C@H](C)C(=O)/C=C/CC1CC(=O)NC(=O)C1)[C@@H]1OC(=O)CCCC/C=C/[C@H](O)[C@@H](O)[C@@H]1C | -0.573% | –

SMILES | activation | outcome
Oc1ccc(C2Oc3cc(O)c4c(c3[C@@H]2c2cc(O)cc(O)c2)[C@H]2C(c3ccc(O)cc3)c3c(O)cc5c(c3[C@H]2C4c2ccc(O)cc2)[C@H](c2cc(O)cc(O)c2)C(c2ccc(O)cc2)O5)cc1 (stereo not given in full) | 7.73% | –
CC(=O)N[C@H](C)c1nc(/C=C/C=C/C(=O)CC2CC(=O)CC[C@]2(C)O)cs1 (stereo not given in full) | 0.627% | –
CN1CC[C@]2(c3cccc4c3N[C@H]3N(C)CC[C@@]43[C@]34CCN(C)[C@H]3Nc3ccccc34)c3ccccc3N[C@H]12 | 3.97% | –
CCCc1c2c([nH]c(=O)c1C)C(=O)c1[nH]c(=O)c(C)c(CCC)c1C2=O | 1.84% | –
C[C@@H]1CC[C@]2(C(=O)O)CC[C@]3(C)C(=C2[C@H]1C)CC[C@@H]1[C@@]2(C)CC[C@H](O)C(C)(C)[C@@H]2CC[C@]13C | 4.18% | –
CC[C@H](O)CCCCC[C@@H]1NC(=O)[C@H]2CCCCN2C(=O)[C@H]([C@H](C)CC)NC(=O)[C@H](Cc2cn(OC)c3ccccc23)NC1=O | -4.1% | –
O=C1c2c(O)cc(O)cc2OC(c2ccc(O)cc2)C1O (stereo not given) | -3.1% | –
CC[C@H]1[C@H](C)[C@H](c2cc(OC)c(OC)cc2OC)[C@@H](C)[C@H](c2cc(OC)c(OC)cc2OC)[C@@]12C=C(OC)C(=O)C=C2OC | 1.29% | –
CC[C@@H](C)[C@H]1NC(=O)C(CC(C)C)NC(=O)[C@@H](CC(C)C)NC(=O)[C@H](Cc2c[nH]c3ccccc23)NC(=O)CNC(=O)[C@@H](CC(N)=O)NC1=O (stereo partly drawn) (cyclo(GW[dL][ξL][dI][dN])) | 10% | –
Cc1cc(C)c(O)c(C(=O)CC2CC(=O)NC(=O)C2)c1 | 3.59% | –
C=C[C@]1(C)CC[C@@H]([C@H](C)C(=O)CC=C(C)C)O1 | -1.33% | –
CC(C)=CCC[C@]1(C)[C@H]2CC(=O)[C@@]3(CO3)[C@@H]1C2 | -0.957% | –
C[C@@]12CCC[C@@](C)(C(=O)OP(=O)(O)OC[C@H]3O[C@@H](n4cnc5c(N)ncnc54)[C@H](O)[C@@H]3O)[C@H]1C[C@@H](O)[C@@]13C[C@@H](CC[C@@H]21)[C@](C)(O)C3 | 0.872% | –
C/C1=C/[C@@H](C)[C@H](O)[C@@H](O)/C=C/CC/C=C/C(=O)O[C@@H]1[C@H](C)C(=O)/C=C/CC1CC(=O)NC(=O)C1 | -0.405% | –
C=C1C[C@H]2O[C@@H]3[C@@H]4[C@H](CC[C@@](C)(O)[C@@H]42)[C@H](C)COC3(C)[C@@H](OC(=O)CCCCCCC)C[C@H]1O (stereo not given in full) | 1.73% | –
C/C(=C\[C@H](C)C(=O)C[C@H](O)CC1CC(=O)NC(=O)C1)[C@@H]1OC(=O)CCCC/C=C/C[C@@H](O)[C@@H]1C | 3.32% | –
C=C1[C@@]2(C)CC3C4(C)CCC(O)C(C)(C)C4CCC3(C)[C@]1(C(=O)OC)C(=O)C(C)(O)C2=O (stereo not given in full) | 2.89% | –
COC(=O)c1cccc2oc(-c3cccc4oc(-c5c(C)cccc5O)nc34)nc12 | -0.368% | –
CC[C@H]1[C@@H](C)[C@@H](c2cc(OC)c(OC)cc2OC)[C@H](C)[C@@H](c2cc(OC)c(OC)cc2OC)[C@@]12C=C(OC)C(=O)C=C2OC | -1.1% | –
COc1cc([C@@H]2c3cc4c(cc3C[C@@]3(O[C@@H]5O[C@H](CO)[C@@H](O)[C@H](O)[C@H]5O)COC(=O)[C@H]23)OCO4)cc(OC)c1OC | 1.87% | –
